Data from PubChem BioAssay AID1159580 (chemical genetic matrix, 2015).
“And” between values parts separate entries of the source, which are not always exact repeats. Identical values can stand only once. In all, about 5,500 compounds went through this assay and about 2,000 (36%) were called active. Inconclusive results (about 18%) are left out. Cut-off read from the data, not from the text of the source: active = normalized growth mostly below about 0.91 (no sharp cut-off); inconclusive = no clear call, values can overlap the other calls; inactive = mostly above about 0.92. The list shows a part of the results.

Experiment: chemical genetic growth profiling, strain panel (AID 1159580);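 note: tested at 20 µM; growth read once vehicle control cultures reached saturation at 30 °C; 1 = growth at the plate median or of vehicle wells; lower values mean less growth of the strain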
Conditions: S. cerevisiae deletion strains, growth OD

Measured: normalized growth

CC(N)CCCC(C)(C)O (centres undefined)
inactive: locus YAL013W, strain DEP1, stronger effect = lower value 0.998 | locus YAL021C, strain ccr4, stronger effect = lower value 0.973 | locus YAL026C, strain drs2, stronger effect = lower value 0.993 | locus YAL030W, strain snc1, stronger effect = lower value 0.989 | locus YBL061C, strain skt5, stronger effect = lower value 0.98 | locus YBR009C, strain hhf1, stronger effect = lower value 1.01 | locus YBR021W, strain FUR4, stronger effect = lower value 1.02 | locus YBR023C, strain chs3, stronger effect = lower value 0.98 | locus YBR171W, strain sec66, stronger effect = lower value 0.964 | locus YBR229C, strain ROT2, stronger effect = lower value 1.01 | locus YBR231C, strain swc5, stronger effect = lower value 0.976 | locus YBR279W, strain paf1, stronger effect = lower value 0.984 | locus YCL011C, strain gbp2, stronger effect = lower value 0.969 | locus YCL016C, strain dcc1, stronger effect = lower value 0.989 | locus YCL029C, strain bik1, stronger effect = lower value 1 | locus YCL061C, strain MRC1, stronger effect = lower value 0.971 | locus YCL069W, strain vba3, stronger effect = lower value 0.979 | locus YCR088W, strain abp1, stronger effect = lower value 0.973 | locus YDL005C, strain med2, stronger effect = lower value 0.983 | locus YDL035C, strain GPR1, stronger effect = lower value 1.02 | locus YDL040C, strain nat1, stronger effect = lower value 0.984 | locus YDL074C, strain BRE1, stronger effect = lower value 0.979 | locus YDL101C, strain DUN1, stronger effect = lower value 0.994 | locus YDL134C, strain PPH21, stronger effect = lower value 1.02 | locus YDL185W, strain tfp1, stronger effect = lower value 1.01 | locus YDL192W, strain arf1, stronger effect = lower value 1.01 | locus YDR001C, strain nth1, stronger effect = lower value 0.973 | locus YDR069C, strain doa4, stronger effect = lower value 0.981 | locus YDR101C, strain arx1, stronger effect = lower value 0.976 | locus YDR137W, strain rgp1, stronger effect = lower value 1.01 | locus YDR159W, strain sac3, stronger effect = lower value 0.975 | locus YDR162C, strain NBP2, stronger effect = lower value 1.01 | locus YDR195W, strain ref2 0.904 | locus YDR297W, strain sur2, stronger effect = lower value 0.975 | locus YDR318W, strain mcm21, stronger effect = lower value 1.01 | locus YDR334W, strain swr1, stronger effect = lower value 0.93 | locus YDR335W, strain msn5, stronger effect = lower value 0.985 | locus YDR388W, stronger effect = lower value 1.01 | locus YDR392W, strain spt3, stronger effect = lower value 0.905 | locus YDR502C, strain sam2, stronger effect = lower value 0.996 | locus YEL003W, strain gim4, stronger effect = lower value 0.97 | locus YEL037C, strain rad23, stronger effect = lower value 0.977 | locus YEL061C, strain CIN8 (second series), stronger effect = lower value 0.977 | locus YEL061C, strain CIN8, stronger effect = lower value 0.994 | locus YER015W, strain faa2, stronger effect = lower value 0.982 | locus YER016W, strain bim1, stronger effect = lower value 0.98 | locus YER110C, stronger effect = lower value 1.02 | locus YER111C, strain swi4, stronger effect = lower value 0.987 | locus YER155C, strain BEM2 (second series), stronger effect = lower value 0.972 | locus YER155C, strain BEM2, stronger effect = lower value 1 | locus YER167W, strain BCK2, stronger effect = lower value 1.01 | locus YFR010W, strain ubp6, stronger effect = lower value 0.978 | locus YGL078C, strain dbp3, stronger effect = lower value 1.01 | locus YGL086W, strain mad1, stronger effect = lower value 0.998 | locus YGL167C, strain pmr1, stronger effect = lower value 0.979 | locus YGL173C, strain kem1, stronger effect = lower value 0.983 | locus YGL227W, strain vid30, stronger effect = lower value 0.981 | locus YGL240W, strain doc1, stronger effect = lower value 0.979 | locus YGL248W, strain PDE1, stronger effect = lower value 1 | locus YGL253W, strain hxk2, stronger effect = lower value 0.977 | locus YGR135W, strain pre9, stronger effect = lower value 1.04 | locus YGR229C, strain SMI1, stronger effect = lower value 0.99 | locus YGR252W, strain gcn5, stronger effect = lower value 1.01 | locus YHR013C, strain ard1, stronger effect = lower value 0.959 | locus YHR027C, strain rpn1, stronger effect = lower value 0.969 | locus YHR030C, strain SLT2, stronger effect = lower value 1.01 and 1.08 | locus YHR079C, strain IRE1 (second series), stronger effect = lower value 1.01 | locus YHR079C, strain IRE1, stronger effect = lower value 1.08 | locus YHR094C, strain hxt1, stronger effect = lower value 1 | locus YHR129C, strain ARP1, stronger effect = lower value 1.01 | locus YHR142W, strain chs7, stronger effect = lower value 0.954 | locus YHR200W, strain rpn10, stronger effect = lower value 1.01 | locus YIL066C, strain RNR3, stronger effect = lower value 0.998 | locus YIL073C, strain SPO22, stronger effect = lower value 1.05 | locus YIL125W, strain kgd1, stronger effect = lower value 1 | locus YIR030C, strain dcg1, stronger effect = lower value 1.01 | locus YJL092W, strain hpr5, stronger effect = lower value 0.966 | locus YJL095W, strain BCK1 (second series), stronger effect = lower value 0.977 | locus YJL095W, strain BCK1, stronger effect = lower value 0.972 and 1.1 | locus YJL115W, strain asf1, stronger effect = lower value 0.939 | locus YJL129C, strain trk1, stronger effect = lower value 0.975 | locus YJL134W, strain LCB3, stronger effect = lower value 1.01 | locus YJL154C, strain vps35, stronger effect = lower value 0.978 | locus YJL164C, strain tpk1, stronger effect = lower value 1.01 | locus YJL166W, strain qcr8, stronger effect = lower value 0.987 | locus YJL168C, strain set2, stronger effect = lower value 0.997 | locus YJL187C, strain SWE1 (second series), stronger effect = lower value 0.974 | locus YJL187C, strain SWE1, stronger effect = lower value 0.994 | locus YJR043C, strain POL32, stronger effect = lower value 0.989
